Experimental data as given in PubChem BioAssay AID720579 (National Center for Advancing Translational Sciences (NCATS), 2013).
Among all 310,000 compounds or so, about 1,900 (0.61%) were called active. Inconclusive results (about 8%) are left out. Calls come from the whole dose curve; tested in A549 cells. Only a selection was taken, and actives are over-represented in it overall.

Experiment: qHTS for Stage-Specific Inhibitors of Vaccinia Orthopoxvirus: mCherry Reporter Primary qHTS; note: nearly all actives have a fitted effect of over 35% in size
Conditions: Vaccinia virus mCherry reporter infection, fluorescence; series mostly up to 36.5 µM; activity change, negative = inhibition: at the top concentration
% is set by controls: 0 for no effect and ±100 for the full control effect; potency is the fitted concentration of half-maximal effect.

Row | Structure (SMILES) | activity change, negative = inhibition | outcome | Potency
1 | CN(C)CCNC(=O)c1ccc(-c2cn3c(-c4ccc(Oc5ccccc5)cc4)cnc3cn2)cc1 | -5.42% (inactive) | – | –
2 | O=C(Nc1cccc(NC(=O)c2ccc(Br)cc2)c1)c1ccccc1 | – | inactive | –
3 | COc1ccc(C(=O)C(OP(=O)(OC)OC)c2ccccc2OC)cc1 (stereo not drawn) | -25.3% (inactive) | – | –
4 | CCCCC(=O)N(C)c1c(CC)nc2c(OCc3ccc(S(C)(=O)=O)cc3)cccn12 | -16% (inactive) | – | –
5 | Cc1ccc(S(=O)(=O)N2CCC(C(=O)Nc3cc(C)ccc3C)CC2)cc1 | -25.2% (inactive) | – | –
6 | COc1ccc2[nH]c3c(C)c4cc[n+](C)cc4c(C)c3c2c1 | – | – | 11.2 µM (active)
7 | CC(C)C[C@@H](COCc1ccc(Cl)cc1)N1CCN(C(=O)c2ccc(Cl)cc2Cl)CCC1=O | 1.65% (inactive) | – | –
8 | COc1ccc(-c2cc(C(=O)Nc3ccccc3O)c3ccccc3n2)cc1 | – | inactive | –
9 | Cc1cccc(Nc2cc(C)nc(-n3nc(C)cc3C)n2)c1 | -3.8% [at 7.34 µM] (inactive) | – | –
10 | CCNC(=O)N1c2ccccc2Sc2ccccc21 | -3.31% (inactive) | – | –
11 | Cc1sc(NC(=O)C2=COCCO2)c(C#N)c1C | -10.3% (inactive) | – | –
12 | COc1cccc(CNCCc2c[nH]c3ccccc23)c1OCc1ccccc1F | – | – | 10 µM (active)
13 | COCC1CCCCN1C(=O)c1cc(COc2ccc(C)c(C)c2)on1 (stereo not drawn) | -3.71% (inactive) | – | –
14 | CCN(C(=O)Nc1cccc2ccccc12)c1ccccc1 | -9.5% (inactive) | – | –
15 | Cc1cc(Br)cn2c(Cc3ccsc3)c(-c3ccc(C#N)cc3)nc12 | 17.8% (inactive) | – | –
16 | O=C(CO/N=C/c1ccccc1O)NNC(=O)c1ccccc1Cl | -20.3% (inactive) | – | –
17 | COc1cc(Cl)c(C)cc1Nc1nnc(-n2nc(C)cc2C)c2ccccc12 | -2.28% (inactive) | – | –
18 | CCc1ccc(C(=O)NNC(=O)C2CCN(c3ncnc4sc(C)c(C)c34)CC2)cc1 | -18.3% (inactive) | – | –
19 | CCCCn1nnnc1C(c1cccc(OC)c1OC)N1CCN(C/C=C/c2ccccc2)CC1 (stereo not drawn) | 33.4% (inactive) | – | –
20 | CC(C)C1CCN(C(=O)C2CCC(=O)N(C3CCCCCC3)C2)CC1 (stereo not drawn) | -22.2% (inactive) | – | –
21 | CC1C(C)N(C(=O)CCl)c2ccccc2N1C(=O)CCl (stereo not drawn) | – | – | 8.91 µM (active)

Row | Structure (SMILES) | activity change, negative = inhibition | outcome | Potency
22 | Nc1ccc(/C=C/c2ccnc3ccccc23)c([N+](=O)[O-])c1 | 24.2% (inactive) | – | –
23 | Cc1cc(C(=O)CCC(=O)NNC(=O)c2ccccc2O)c(C)s1 | -14.3% (inactive) | – | –
24 | O=C(NCc1cccc(C(F)(F)F)c1)c1ccc2sc(COCCO)nc2c1 | 21.2% (inactive) | – | –
25 | O=C(COc1cc(Cl)c(Cl)cc1Cl)NCCc1ccccn1 | -7.58% (inactive) | – | –
26 | CC(C)(C)S(=O)N1Cc2cc(C(=O)NCCCN3CCOCC3)nc(-c3cccc(-c4cc5ccccc5o4)c3)c2[C@H]1CCO (stereo partly drawn) | 14.1% (inactive) | – | –
27 | O=C(CSC1=Nc2ccccc2C2=NC(c3ccccc3)C(=O)N12)NCC1CCCO1 (stereo not drawn) | -12.9% (inactive) | – | –
28 | CCOC(=O)N1CCN(C(=O)C[C@@H]2C[C@@]3(C(=O)OC)CC(C)(C)CC=C3N(Cc3ccco3)C2=O)CC1 | -26.4% (inactive) | – | –
29 | Oc1ccc(/C=N/Nc2ccc(C(F)(F)F)cn2)cc1O | – | – | 10 µM (active)
30 | CCOC(=O)[C@]12CCCC=C1N(CCC1=CCCCC1)C(=O)[C@H](CC(=O)N1CCSCC1)C2 | -9.06% (inactive) | – | –
31 | CCOc1ccc(-c2cc(C(=O)N/N=C/c3ccc(O)cc3)c3ccccc3n2)cc1 | – | – | 3.98 µM (active)
32 | O=C(CCCO)N/N=C/c1cc(Br)ccc1O | -8.6% (inactive) | – | –
33 | Cc1ccnc(NC(=O)C2CCN(S(=O)(=O)c3c(C)c(C)cc(C)c3C)CC2)c1 | – | – | 11.2 µM (active)
34 | OC[C@@H]1CN(Cc2cccs2)C[C@H](n2cnc3c(NC4CCCC4)ncnc32)O1 | 7.65% (inactive) | – | –
35 | COc1cccc(-c2cc(NC(C)=O)c3ncc(-c4cccc(C(C)=O)c4)n3c2)c1 | – | inactive | –
36 | Cc1cc(Cl)ccc1-c1nc(NCCN(C)C)nc2ccsc12 | 11.6% (inactive) | – | –
37 | CCc1cc2c(N3CCN(c4nnc(CC)s4)CC3)ncnc2s1 | – | – | 12.6 µM (active)
38 | Fc1cccc(Cc2c(-c3ccc(Cl)cc3)nc3ccc(Cl)cn23)c1 | 1.23% (inactive) | – | –
39 | COc1cc(OC)c(OC)cc1/C=C1\C=Cc2ccccc21 | -21.7% (inactive) | – | –
40 | CC(=O)Nc1ccc(C=Cc2ccc([N+](=O)[O-])cc2)cc1 | -1.71% (inactive) | – | –
41 | Cc1cc(NC(=O)CSc2nc3c(cc2C#N)CCCCC3)no1 | -10% (inactive) | – | –
42 | CSc1ccc(CN2CCC2(C)C(=O)Nc2ccc(C)c(O)c2)cc1 (stereo not drawn) | -10.1% (inactive) | – | –

Row | Structure (SMILES) | activity change, negative = inhibition | outcome | Potency
43 | C(=Nc1ccc(/C=C/c2ccnc3ccccc23)cc1)Nc1ccc(/C=C/c2ccnc3ccccc23)cc1 | -8.7% (inactive) | – | –
44 | Cc1cccc(CNC(=O)c2sc(=O)n(Cc3ccccc3C)c2C)c1 | 2.08% (inactive) | – | –
45 | CN(C)C(=O)CCc1ccc2c3c([nH]c2c1)[C@]1(CCC2CCCC2)[C@@H](C(=O)N2CCOCC2)C[C@H](CC(=O)NCc2ccco2)C(=O)N1CC3 | 2.15% (inactive) | – | –
46 | CCc1ccc2c(c1)C1(NN=C(c3ccccc3)S1)C(=O)N2 (stereo not drawn) | – | – | 14.1 µM (active)
47 | CCC1NC(=O)c2cccnc2-n2c1nc1ccc(C)cc1c2=O (stereo not drawn) | – | – | inactive
48 | CC1Cc2ccccc2N1S(=O)(=O)c1ccc(Cl)nc1 (stereo not drawn) | – | – | 15.8 µM (active)
49 | COc1cc(C)c(CN2CCN(C(=O)CCC(=O)c3ccc(C)s3)CC2)cc1OC | -4.2% (inactive) | – | –
50 | CCOc1ccc(C(NC(=O)c2cc(OC)c(OC)c(OC)c2)c2cc(Cl)c3cccnc3c2O)cc1 (stereo not drawn) | – | – | 10 µM (active)
51 | COC(=O)Cc1ccc(Oc2ncc(C(F)(F)F)cc2Cl)cc1 | – | inactive | –
52 | CC(=O)NCCNC(=O)c1cc(-c2cccc3ccccc23)nc2ccccc12 | -12.7% (inactive) | – | –
53 | CC(C)(C)NCC(O)COc1cccc2[nH]c(=O)[nH]c12 (stereo not drawn) | – | inactive | –
54 | Clc1ccc2nc(-c3ccccc3)nc(C(Cl)Cl)c2c1 | -15.5% (inactive) | – | –
55 | O=C1C(Sc2cccc(F)c2)=C[C@@]2(O)CC[C@@H](O)[C@]1(Sc1cccc(F)c1)[C@H]2O | -11.8% (inactive) | – | –
56 | CCCNC(=O)C1(C)CCN(Cc2ccc(Cl)c(Cl)c2)C1 (stereo not drawn) | – | inactive | –
57 | COCOCCn1cc(CN2CCS(=O)(=O)N(Cc3ccc(-c4ccc(OC)cc4)cc3)C(CC(C)C)C2=O)nn1 (stereo not drawn) | -13.6% (inactive) | – | –
58 | COC(=O)c1ccccc1N=NNc1ccc([N+](=O)[O-])cc1 | -7.96% (inactive) | – | –
59 | CN(C)S(=O)(=O)c1cccc(NC(=O)COC(=O)/C=C/c2cccs2)c1 | -12.8% (inactive) | – | –
60 | COc1ccc(CS(=O)/C(Cl)=C(/Cl)C(=O)Nc2ccc(OC)nc2)cc1 (stereo not drawn) | – | – | 3.98 µM (active)
61 | COc1ccccc1/C=N\Nc1cc(C)nc(-n2nc(C)cc2C)n1 | – | – | 5.62 µM (active)
62 | COc1cccc(NC(=O)Nc2ccc(F)cc2)c1 | -29.6% (inactive) | – | –
63 | O=C(Oc1ccc(Br)cc1)c1cccnc1 | – | inactive | –
